{"source": "PubChem BioAssay AID2642", "about": "(Johns Hopkins Ion Channel Center, 2010)", "note": "The whole screen tested about 310,000 compounds, of which about 3,900 (1.3%) were called active.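 Rule for the calls: active = compounds whose thallium flux B-score, printed positive for inhibition, exceeds three library SD while starting fluorescence stays within three; inactive = the rest.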 The entries come from a sample that favours actives as a whole.", "data": [{"biological_target": "Potassium voltage-gated channel subfamily KQT member 1 (Homo sapiens) (UniProt P51787)", "sequence (P51787 whole entry, looked up)": "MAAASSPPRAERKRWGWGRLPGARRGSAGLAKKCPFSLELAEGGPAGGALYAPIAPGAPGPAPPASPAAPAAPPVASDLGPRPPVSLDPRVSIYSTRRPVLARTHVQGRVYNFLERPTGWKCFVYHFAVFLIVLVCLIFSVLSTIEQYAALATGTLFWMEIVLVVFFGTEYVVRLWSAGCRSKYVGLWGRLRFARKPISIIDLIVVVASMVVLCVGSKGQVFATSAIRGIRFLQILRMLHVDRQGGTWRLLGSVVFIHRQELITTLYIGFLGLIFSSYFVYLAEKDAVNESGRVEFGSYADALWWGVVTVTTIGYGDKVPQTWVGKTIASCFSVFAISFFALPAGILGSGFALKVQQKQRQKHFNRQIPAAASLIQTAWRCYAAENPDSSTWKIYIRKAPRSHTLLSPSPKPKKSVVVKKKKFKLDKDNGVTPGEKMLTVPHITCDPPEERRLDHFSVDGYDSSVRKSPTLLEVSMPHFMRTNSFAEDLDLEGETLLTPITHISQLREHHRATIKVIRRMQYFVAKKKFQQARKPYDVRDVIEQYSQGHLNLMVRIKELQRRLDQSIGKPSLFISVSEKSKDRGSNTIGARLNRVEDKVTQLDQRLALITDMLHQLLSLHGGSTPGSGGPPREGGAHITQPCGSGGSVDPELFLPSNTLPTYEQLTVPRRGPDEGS", "assay": "KCNQ1 potassium current blockers – cell-based, thallium flux, high-throughput, primary screen (AID 2642);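 note: channel opened by potassium depolarization with thallium stimulus after 20 min compound exposure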", "details": "CHO-K1 KCNQ1, FluxOR thallium flux fluorescence, at 10 µM; stronger effect = higher value", "values": [{"smiles": "CCCCCCCCCCCCn1ccc(=N)cc1", "B-score": "13 (active)"}, {"smiles": "O=C1CC(=O)N(Cc2ccccc2)C(=O)N1CCCCCCN1C(=O)CC(=O)N(Cc2ccccc2)C1=O", "B-score": "inactive"}, {"smiles": "CSC1=NP(=S)(SC)N(C)c2nc3n(c21)CCC3", "note": "(stereo not given)", "B-score": "inactive"}, {"smiles": "C=Cn1ccnc1P(=S)(c1cc(N(CC)CC)ns1)c1nccn1C=C", "B-score": "inactive"}, {"smiles": "COC(=O)C1=C(c2ccccc2)C[C@@H]2CC[C@H]1N2C(=O)N1CCCCC1", "B-score": "inactive"}, {"smiles": "CCOc1ccc(-c2cc(C)[n+](CCN(CC)CC)c(-c3ccc(OCC)cc3)c2)cc1", "B-score": "7 (active)"}, {"smiles": "O=C(Nc1cccc2ccccc12)N1CCC2(CC1)OCCO2", "B-score": "inactive"}, {"smiles": "Clc1ccc2nc3c(c(-c4ccccc4)c2c1)CNCC3", "B-score": "inactive"}, {"smiles": "CC(C)(C)c1ccc(CN2C(=O)CN=C(c3ccccc3)c3ccccc32)cc1", "B-score": "6 (active)"}, {"smiles": "C/C(=N/O)c1ccc2ccc3ccccc3c2c1", "B-score": "inactive"}, {"smiles": "CCN1C(=O)C(=Cc2c(C)n(CC(=O)NCC3CCCO3)c3ccccc23)C(=O)N(CC)C1=S", "note": "(stereo not given)", "B-score": "inactive"}, {"smiles": "O=C(N/N=C/c1c(O)n(C2CC2)c(=S)[nH]c1=O)c1ccccc1Cl", "B-score": "inactive"}, {"smiles": "CN(C)c1nc(N(C)C)nc(N(C#N)CCCl)n1", "B-score": "inactive"}, {"smiles": "COc1ccccc1N1CCN(C(CNC(=O)Oc2ccccc2)c2cccnc2)CC1", "note": "(stereo not given)", "B-score": "inactive"}, {"smiles": "Cc1ccc(-c2nc3ccccc3c(=O)n2-c2ccc(Br)cn2)cc1", "B-score": "inactive"}, {"smiles": "CN(C)S(=O)(=O)c1cc(C(=O)N2CCC(C(=O)O)(c3ccccc3)CC2)ccc1Cl", "B-score": "inactive"}, {"smiles": "CC1=CC(=Cc2sc3ccccc3[n+]2C)C=C(C)O1", "B-score": "inactive"}, {"smiles": "CCOc1cccc(=NC2CCCCC2)c2c(C)[nH]c(C)c12", "B-score": "7 (active)"}, {"smiles": "O=c1[nH]c(=O)n(-c2ccc(F)cc2)c(O)c1C=NCCN1CCCCC1", "B-score": "inactive"}, {"smiles": "C/C=C/CC1(CC)C(=O)NC(=S)NC1=O", "B-score": "inactive"}]}]}
